Bioassay records as filed in PubChem BioAssay.
Sampled rows, rich in hits. Any-hit rate of the full collection: about 21%.
Sm TGR block: qHTS Assay for the Inhibitors of Schistosoma Mansoni Peroxiredoxins | AID 485364, 2010 | purified TGR, DTNB reduction, TNB absorbance 405 nm | 360,000 compounds, 3% hits | Potency, µM (doses to about 114 µM), for the others: at the highest dose activity change, negative = inhibition, actives largely listed as inhibitors; also: potency is read from the fitted curve at half-maximal effect; % is scaled to controls: 0 for no effect and ±100 for the full control effect; nearly all actives have a fitted effect of over 60% in size
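TGR 20 nM + NADPH 100 uM (dispensed conc.), cpd preinc 15 min RT; start with NADPH (500 uM addition) then DTNB (15 mM addition). Kinetic TNB absorbance, 405 nm filter. Four-parameter Hill fit across titration.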
Cycloheximide cs: Cycloheximide Counterscreen for Small Molecule Inhibitors of Shiga Toxin; max response, %; AID 2314, 2010; 300,000 compounds, 12% hits; cell reporter, cycloheximide protein synthesis inhibition counterscreen; in the data active = max response mostly above about 13%, no sharp cut-off; inactive = mostly below about 14%; also: read at 38.3 µM for the half of the compounds with a filed dose; 0% is about no effect
Pf growth 96h: Primary qHTS for delayed death inhibitors of the malarial parasite plastid, 96 hour incubation; P. falciparum luciferase reporter growth, 96 h; Potency, µM (doses to about 28.7 µM), for inactives: at the top dose activity change, negative = inhibition, most hits filed as inhibitors; 320,000 compounds, 6.9% hits; AID 504834, 2011; also: potency is read from the fitted curve at half-maximal effect; % is scaled to controls: 0 for no effect and ±100 for the full control effect
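P. falciparum expressing integrated firefly luciferase, in erythrocytes at 2% hematocrit, 0.05% parasitemia, incubated with compounds 96 h at 37 C, 5% CO2. Growth inhibition read as loss of luminescence; two-generation exposure targets delayed-death apicoplast inhibitors.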
Pf growth 48h: Primary qHTS for delayed death inhibitors of the malarial parasite plastid, 48 hour incubation | P. falciparum luciferase growth in erythrocytes, 48 h | AID 504832, 2011 | Potency, µM (titrated, usually from 28.7 µM), for inactives: at the highest dose activity change, negative = inhibition, hits mostly inhibitors | 310,000 compounds, 5.9% hits; also: potency is read from the fitted curve at half-maximal effect; % is scaled to controls: 0 for no effect and ±100 for the full control effect
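Cell-based growth assay: transgenic P. falciparum expressing firefly luciferase, cultured in red cells within RPMI 1640 containing 0.5% w/v Albumax, 24 mM bicarbonate and gentamycin. A drop in luciferase activity indicates inhibition.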
Shiga toxin inh: A qHTS for Small Molecule Inhibitors of Shiga Toxin; 290,000 compounds, 9.2% hits; Vero cells, Shiga toxin protein synthesis inhibition reporter; inhibition, % at 38.7 µM; AID 2315, 2010; in the data active = inhibition mostly above about 28%, no sharp cut-off; inactive = mostly below about 43%; also: 0% is about no effect
NS1 inh: qHTS Assay for Inhibitors of Influenza NS1 Protein Function | Potency, µM (series often up to 46.1 µM), without a hit: at the highest dose activity, positive = more growth | 270,000 compounds, 0.4% hits | AID 2326, 2010; calls by dose curve; also: potency is read from the fitted curve at half-maximal effect; actives are rising curves; nearly all actives have a fitted effect of over 50% in size
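In this qHTS, NS1 from influenza A is expressed in budding yeast, where it slows growth. Cells are switched from glucose to 2% galactose medium (pH 6.0, -URA), treated with compound, and growth recovery is read at OD600.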
The depositor's hits bear a star; ? = inconclusive; / = no result given; [ ] = another dose, or the depositor's remark. Unless noted, calls follow the shape of the dose curve; as a rule, active = well fitted curve in the direction sought with a large enough effect; inconclusive = small, poorly fitted or top-dose-only effect, or another doubt; inactive = no such curve, though single readings can be large; an effect the other way counts as inactive or inconclusive.

SMILES	Sm TGR block	Cycloheximide cs	Pf growth 96h	Pf growth 48h	Shiga toxin inh	NS1 inh
O=C(CSc1nnnn1-c1ccccc1)NC(=O)Nc1ccc2c(c1)OCCO2	-5%	56*	119%	158%	76*	1%
O=C(CSc1nnc(-c2cccs2)o1)Nc1cccc(S(=O)(=O)N2CCCCC2)c1	-2%	-3	15µM*	?	-4	2%
O=C(CSc1ncccc1-c1nc2ccccc2[nH]1)N1CCCCC1	-17%	34*	?	-6%	79*	-8%
Cc1c(/N=C(\[O-])Nc2ccc(Br)cc2)sn[n+]1C	1%	47*	317%	149%	95*	-1%
CCOC(=O)c1nnn(-c2nonc2-n2cccc2)c1-c1cccc([N+](=O)[O-])c1	-1%	9	0%	?	27	/
CCc1nc(Nc2ccc3c(c2)OCCO3)c2oc3ccccc3c2n1	0%	17*	-11%	/	6	-1%
NC(=O)c1c(NC(=O)c2ccccc2)sc2c1CCc1ccccc1-2	-3%	21*	109%	/	33	-2%
Nc1nc(SCC(=O)NCCc2ccccc2)[nH]c(=O)c1-c1ccccc1	/	-2	30%	6%	-11	8%
CC(C)(C)c1ccc(OC(=O)N2CCOCC2)cc1	-6%	45*	4%	62%	69*	1%
NC(=O)c1c(NC(=O)Cc2cccs2)sc2c1CCC2	?	16*	38%	36%	19*	1%
O=C(c1cc(COc2cccc(C(F)(F)F)c2)on1)N1C[C@H]2CC[C@H]1C2	-3%	30*	36%	18%	80*	-77%
CCOC(=O)C1=C(C)N(C)C(=S)NC1c1c(OCC)ccc2ccccc12 (centres undefined)	/	-5	?	?	-2	-31%
CCN(c1ccccc1)S(=O)(=O)c1ccc(OC)c(NC(=O)Cn2cnc3c2c(=O)n(C)c(=O)n3C)c1	-1%	6	?	?	-22	/
CCC(C)c1ccc(NC(=S)NC(C)C2CCCO2)cc1 (centres undefined)	1%	10*	?	68%	38*	-10%
Cc1ccc(N2C(=O)c3cccc4c([N+](=O)[O-])ccc(c34)C2=O)c2cccnc12	-2%	11	?	19%	11	0%
Cc1oc(-c2ccccc2F)nc1CS(=O)(=O)CC(=O)NCCCN1CCc2ccccc2C1	-10%	-7	8.3µM*	?	-10	14%
Cc1c(C(=O)OCCOc2ccccc2)[nH]c2c1C(=O)CC(c1ccc(C(C)(C)C)cc1)C2 (centres undefined)	-3%	/	/	/	/	/
CN(CC(=O)Nc1ccccc1Cl)C(=O)Cn1cnc2ccc(Cl)cc2c1=O	-7%	/	?	-19%	/	/
Cc1c(Cl)cccc1NC(=O)CNS(=O)(=O)c1cccs1	1%	/	/	/	/	/
Cc1nn(Cc2ccccc2)c(C)c1NC(=O)c1cc2nc(-c3ccco3)cc(C(F)(F)F)n2n1	?	6	-10%[5.75 µM]	12µM*	-4	-30%
COC(=O)C1=C(C)NC(=O)/C1=C\c1cc(C)n(-c2ccccc2C)c1C	-22%	-5	9.3µM*	/	-10	13%
O=C(Nn1c(SCc2ccccc2F)nc2ccsc2c1=O)c1ccccc1	-5%	14	6.6µM*	7%	-7	23%
O=C(Nc1ccc(NC(=O)c2ccccc2O)cc1)Nc1ccc(F)cc1F	0%	-2	?	-29%	6	4%
O=C(Nc1ccc(F)cc1)Nc1cccnc1Cl	17%	35*	52%	28%	58*	-3%
CCn1c(OC)nc2c1c(=O)n(C)c(=O)n2C	9%	-2	3%	0%	-22	-1%
SMILES	Sm TGR block	Cycloheximide cs	Pf growth 96h	Pf growth 48h	Shiga toxin inh	NS1 inh
O=C(COc1ccccc1[N+](=O)[O-])c1ccccc1	/	25*	-8%	?	25	-11%
CC1CN(S(=O)(=O)c2cccc(-c3cn4ccccc4n3)c2)CC(C)O1 (centres undefined)	6%	19	/	?	-21	-81%
O=C(Oc1ccc(OC(=O)N2CCCCC2)cc1)N1CCCCC1	0%[57.1 µM]	6	?	11%	-10	-1%
COc1ccc(N2C(=O)Cc3c2nc(N)c(C#N)c3N)cc1	3%	-2	-2%	31%	12	3%
CC(C)(C)N1C(=O)Cc2c1nc(N)c1c(N)nc(N3CCCCC3CO)c(C#N)c21 (centres undefined)	?	10	5.9µM*	?	31	?
O=C1CC[C@H](OCc2ccccc2)CCN1[C@H](CSc1ccccc1)Cc1ccccc1	5%	27*	?	?	34*	-36%
Cc1cccc(N2CCN(C(=O)CCNS(=O)(=O)c3ccc4c(c3)CCC(=O)N4)CC2)c1C	5%	-3	?	?	12	-7%
Cc1ccc(OCCNCc2ccccc2)c(C)c1	-19%	8	?	0%	8	13%
Cc1ccc2nc(-c3cccnc3SCC(=O)N3c4ccccc4CC3C)[nH]c2c1 (centres undefined)	-1%	31*	?	?	136*	25%
Cc1cccc(-c2nnc(NC(=O)c3ccc(N4C(=O)CCC4=O)cc3)s2)c1	-6%	-3	4.7µM*	?	-13	9%
O=C(N/N=C/c1cccc(O)c1)c1ccc2c(c1)OCCO2	0%	9	150%	144%	9	-3%
CC(C(=O)Nc1ccc(OC(F)(F)F)cc1)N1Cc2ccccc2C1=O (centres undefined)	-2%	/	/	/	/	/
O=C1/C(=C\c2ccccc2)SC(=S)N1CCC(=O)N1CCCCC1CCO (centres undefined)	-12%	35*	?	?	39*	-19%
COc1ccc(NC(=O)Nc2ccccc2F)cc1	0%	32*	324%	/	47	-51%
CCOc1ccc2nc(N/C(N)=N/C(=S)Nc3ccc(OC)cc3)nc(C)c2c1	0%	-4	?	4.1µM*	-3	2%
CCOC(=O)c1sc(N2N=C(C)/C(=C\c3ccc(OCC(=O)OC)cc3)C2=O)nc1C	0%	-3	8%	5%	-5	6%
CCN1CCc2c(sc(NC(=O)COc3ccccc3)c2C(=O)OC)C1	8%	-1	0%	15µM*	-14	-7%
NC(=O)c1c(NC(=O)c2ccncc2)sc2c1CCCC2	-1%	22*	0%	48%	95*	/
COc1ccc(CN2CCNC(=O)C2CC(=O)NC2CCCC2)c(C)c1C (centres undefined)	?	-4	35%	-1%	18	-8%
O=C(c1cccc(S(=O)(=O)N2CCc3ccccc3C2)c1)N1CCN(c2ccc(O)cc2)CC1	-14%	-2	?	?	11	?
